# Test results published in the supplement of paper PMC9135407.
# “And” between values parts separate entries of the source, which are not always exact repeats. Equal entries are not always repeated. Structures can show the parent of a compound that is named as a salt. Out of some 5,800 compounds screened, about 620 (11%) showed activity. This is one part of a sample in which actives are shown more often than they occur. Values without a mark were called inactive.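 Rule for the calls: active = score above a cut-off or among the top three wells of a plate; in these data no inactive exceeds 0.85.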
# Test system: primary human hepatic stellate cells (donor 1)
# Experiment: scaled lipid accumulation score (0 = DMSO-like, 1 = nortriptyline-like); higher = stronger HSC inactivation (lipid re-accumulation), active = hit call of the paper
# Settings: 48 h
# [1] = library stock concentration: 1 mM
# [2] = library stock concentration: 10 mM
# [3] = library stock concentration: 3.33 mM
# [4] = library stock concentration: 400 uM
# [5] = library stock concentration: 2 mM
# [6] = library stock concentration: 80 uM
structure (smiles),measurement,setting,value
CCCCCCCCCCCCCCCCOC[C@H](COP(=O)([O-])OCC[N+](C)(C)C)OC(=O)NC [Methylcarbamyl PAF C-16],scaled lipid accumulation score,[1],≤ 0
O=C(O)CCC/C=C\C[C@H]1[C@@H](/C=C/[C@@H](O)CCc2ccccc2)[C@H](O)C[C@@H]1O [8-iso-17-phenyl trinor Prostaglandin F2.alpha.],scaled lipid accumulation score,[1],≤ 0
O=C1CC2(CCCC2)CC(=O)N1CCCCNCC1COc2ccccc2O1 (stereo not drawn),scaled lipid accumulation score,[2],0.376
CNC(C)C(=O)NC(C(=O)N1CCCC1C(=O)NC(C(=O)NCCCCCCNC(=O)C(NC(=O)C1CCCN1C(=O)C(NC(=O)C(C)NC)C1CCCCC1)C(c1ccccc1)c1ccccc1)C(c1ccccc1)c1ccccc1)C1CCCCC1 (stereo not drawn),scaled lipid accumulation score,[3],0.26
same,scaled lipid accumulation score,[2],0.061
Cl.O=C(NCCCN1CCCCCC1)C(c1ccccc1)C1CCCCC1 (stereo not drawn),scaled lipid accumulation score,[2],0.897 (active)
CCN(CC)CCOC(=O)C(c1ccccc1)C1CCCCC1 (stereo not drawn) [Drofenine hydrochloride],scaled lipid accumulation score,,0.317
same,scaled lipid accumulation score,[2],0.335
CN1CC(O)C(O)C(O)C1CO (stereo not drawn) [N-Methyl-1-deoxynojirimycin],scaled lipid accumulation score,[2],≤ -0.07
Cc1[nH]nc2ccc(-c3cncc(OC[C@@H](N)Cc4ccccc4)c3)cc12,scaled lipid accumulation score,[2],0.795
Cc1n[nH]c2ccc(-c3cncc(OC[C@@H](N)Cc4ccccc4)c3)cc12,scaled lipid accumulation score,[3],1.24 (active)
O=c1cnn([C@@H]2O[C@H](CO)[C@@H](O)[C@H]2O)c(=O)[nH]1,scaled lipid accumulation score,[2],≤ 0
CNCCC(Oc1ccc(C(F)(F)F)cc1)c1ccccc1.Cl (stereo not drawn),scaled lipid accumulation score,[2],0.914 (active)
CNCCC(Oc1ccc(C(F)(F)F)cc1)c1ccccc1.Cl (stereo not drawn) [Fluoxetine hydrochloride] [listing 1 of 2 here],scaled lipid accumulation score,[2],1.57 (active)
CNCCC(Oc1ccc(C(F)(F)F)cc1)c1ccccc1.Cl (stereo not drawn) [Fluoxetine HCl],scaled lipid accumulation score,[3],0.709 (active)
same,scaled lipid accumulation score,[2],1.02 (active)
CNCCC(Oc1ccc(C(F)(F)F)cc1)c1ccccc1.Cl (stereo not drawn) [Fluoxetine],scaled lipid accumulation score,library stock concentration: 5.8 mM,0.96 (active)
CCCCCCCCCCCCCCCC(=O)N[C@H](C)CO [R-Palmitoyl-(1-methyl) Ethanolamide],scaled lipid accumulation score,[1],0.031
CCCCC[C@H](O)/C=C/[C@H]1[C@@H](O)CC(=O)[C@@H]1CCCCCCC(=O)O [11.beta.-Prostaglandin E1],scaled lipid accumulation score,[1],≤ 0
COc1ccnc2[nH]cc(C(=O)C(=O)N3CCN(C(=O)c4ccccc4)C[C@H]3C)c12,scaled lipid accumulation score,[3],≤ 0
same,scaled lipid accumulation score,[2],0.019
O=C(O)c1ccc(N2C(=O)C(=Cc3ccc(-c4ccc([N+](=O)[O-])cc4)o3)C=C2c2ccccc2)cc1,scaled lipid accumulation score,[3],0.129
same,scaled lipid accumulation score,[2],0.284
Cc1nc(N)ncc1-c1nc(N2CCOCC2)c2sc(C(C)(C)O)cc2n1,scaled lipid accumulation score,[4],0.092
same,scaled lipid accumulation score,[5],≤ -0.005
same,scaled lipid accumulation score,[2],≤ -0.005
O=C(CCCCc1ccccc1)C(F)(F)C(F)(F)F,scaled lipid accumulation score,[1],≤ 0
CC1CC(OC(=O)C(O)c2ccccc2)CC(C)(C)C1 (stereo not drawn),scaled lipid accumulation score,[2],0.065
CC1CC(OC(=O)C(O)c2ccccc2)CC(C)(C)C1 (stereo not drawn) [Cyclandelate],scaled lipid accumulation score,[3],≤ 0
same,scaled lipid accumulation score,[2],0.196
COc1cc2c(cc1OC)-c1[nH]nc(Nc3cccc(F)c3)c1C2,scaled lipid accumulation score,[6],≤ -0.001
same,scaled lipid accumulation score,[4],≤ -0.001
same,scaled lipid accumulation score,[1],≤ 0
same,scaled lipid accumulation score,[5],0.073
same,scaled lipid accumulation score,[2],0.232
COc1cc2c(cc1OC)-c1[nH]nc(Nc3cccc(F)c3)c1C2 [PDGF Receptor Tyrosine Kinase Inhibitor IV],scaled lipid accumulation score,[3],0.044
O[C@H]1[C@H](O)[C@@H](O)[C@@H]2O[C@@H]2[C@@H]1O (racemic) [Conduritol b epoxide],scaled lipid accumulation score,library stock concentration: 12.3 mM,≤ 0
Cc1cc(O)c(C=O)c2c1C(=O)Oc1c(C)c(O)c3c(c1O2)C(O)OC3=O (stereo not drawn) [Norstictic acid],scaled lipid accumulation score,[2],≤ 0
CNCCC(Oc1ccc(C(F)(F)F)cc1)c1ccccc1 (stereo not drawn) [Fluoxetine hydrochloride],scaled lipid accumulation score,[2],0.09
CNCCC(Oc1ccc(C(F)(F)F)cc1)c1ccccc1.Cl (stereo not drawn) [Fluoxetine hydrochloride] [listing 2 of 2 here],scaled lipid accumulation score,,1.05 (active)
CNCCC(Oc1ccc(C(F)(F)F)cc1)c1ccccc1 (stereo not drawn) [Fluoxetine],scaled lipid accumulation score,[2],0.637
CN(CC[C@@H](Oc1ccc(-c2ccccc2)cc1)c1ccc(F)cc1)CC(=O)O [ALX 5407 hydrochloride],scaled lipid accumulation score,[2],≤ -0.006
CN(CC[C@@H](Oc1ccc(C(F)(F)F)cc1)c1ccccc1)CC(=O)[O-].[Li+],scaled lipid accumulation score,[2],0.149
CNCC[C@H](Oc1ccc(C(F)(F)F)cc1)c1ccccc1 [S-(+)-Fluoxetine hydrochloride],scaled lipid accumulation score,[2],0.403
O=C(NCc1ccncc1)C12CC3CC(C1)CC(c1ccc(Cl)cc1)(C3)C2,scaled lipid accumulation score,library stock concentration: 13.1 mM,0.27
C[C@H](N[C@@H](CCc1ccccc1)C(=O)O)C(=O)N1Cc2ccccc2C[C@H]1C(=O)O,scaled lipid accumulation score,[2],≤ 0
Cc1[nH]c(/C=C2/C(=O)Nc3ccc(S(=O)(=O)N(C)c4cccc(Cl)c4)cc32)c(C)c1C(=O)N1CCN(C)CC1,scaled lipid accumulation score,[5],0.927 (active)
same,scaled lipid accumulation score,[2],1.14 (active)
Cc1[nH]c(C=C2C(=O)Nc3ccc(S(=O)(=O)N(C)c4cccc(Cl)c4)cc32)c(C)c1C(=O)N1CCN(C)CC1,scaled lipid accumulation score,[3],1.39 (active)
same,scaled lipid accumulation score,[2],1.27 (active)
O=C1Nc2ccc(Cl)cc2/C1=C/c1cc(Cl)c(O)c(Cl)c1,scaled lipid accumulation score,[6],≤ -0.001
same,scaled lipid accumulation score,[4],≤ -0.001
same,scaled lipid accumulation score,[5],≤ -0.001
same,scaled lipid accumulation score,[2],≤ -0.001
"O=C1Nc2ccc(Cl)cc2/C1=C/c1cc(Cl)c(O)c(Cl)c1 [PKR Inhibitor, Negative Control]",scaled lipid accumulation score,[3],≤ 0
CN1CCCN(C(=O)c2cccc(-c3ccc(/C=C4/C(=O)Nc5ccc(Cl)cc54)o3)c2)CC1,scaled lipid accumulation score,[3],0.657
same,scaled lipid accumulation score,[2],≤ -0.001
Cc1[nH]c(/C=C2\C(=O)Nc3ccc(S(=O)(=O)N(C)c4cccc(Cl)c4)cc32)c(C)c1C(=O)N1CCN(C)CC1,scaled lipid accumulation score,[6],0.129
same,scaled lipid accumulation score,[4],0.261
Cc1[nH]c(/C=C2\C(=O)Nc3ccc(S(=O)(=O)Cc4c(Cl)cccc4Cl)cc32)c(C)c1C(=O)N1CCC[C@@H]1CN1CCCC1 [listing 1 of 2 here],scaled lipid accumulation score,[3],0.429
same,scaled lipid accumulation score,[2],0.553 and 0.41 and 0.638
Cc1[nH]c(/C=C2\C(=O)Nc3ccc(S(=O)(=O)Cc4c(Cl)cccc4Cl)cc32)c(C)c1C(=O)N1CCC[C@@H]1CN1CCCC1 [listing 2 of 2 here],scaled lipid accumulation score,[6],1.15 (active)
same,scaled lipid accumulation score,[4],1.16 (active)
same,scaled lipid accumulation score,[5],1.16 (active)
CN1CCN(C(=O)c2cc3cc(Cl)ccc3[nH]2)CC1,scaled lipid accumulation score,[3],0.053
same,scaled lipid accumulation score,[2],0.452
Cc1[nH]c(/C=C2\C(=O)Nc3ccc(S(=O)(=O)N(C)c4cccc(Cl)c4)cc32)c(C)c1C(=O)N1CCN(C)CC1 [Met Kinase Inhibitor],scaled lipid accumulation score,[3],1.38 (active)
COC(=O)C[C@H](NC(=O)[C@H](C)NC(=O)[C@@H](NC(=O)OCc1ccccc1)C(C)C)C(=O)CF,scaled lipid accumulation score,library stock concentration: 10.7 mM,≤ -0.012
CC(=O)N[C@@H](CCC(N)=O)C(=O)O,scaled lipid accumulation score,[2],≤ 0
N#CC(c1ccnc(NCCc2cccnc2)n1)c1nc2ccccc2s1 (stereo not drawn) [JNK Inhibitor V],scaled lipid accumulation score,[3],0.329
N#CC(c1ccnc(NCCc2cccnc2)n1)c1nc2ccccc2s1 (stereo not drawn),scaled lipid accumulation score,[6],≤ 0
same,scaled lipid accumulation score,[4],≤ 0
same,scaled lipid accumulation score,[5],0.058
same,scaled lipid accumulation score,[2],0.62
CC(=O)NCCCCCCNC(C)=O,scaled lipid accumulation score,[2],≤ 0
COc1cc2c(cc1O)[C@@H](Cc1ccc(O)cc1)[N+](C)(C)CC2 [Magnocurarine iodide],scaled lipid accumulation score,[2],0.116
CCOCC(O)COc1ccc(NC(=O)CC[S+](C)C)cc1 (stereo not drawn) [Suplatast Tosylate],scaled lipid accumulation score,[3],≤ 0
same,scaled lipid accumulation score,[2],≤ 0
CCOCC(O)COc1ccc(NC(=O)CC[S+](C)C)cc1 (stereo not drawn) [Suplatast tosylate],scaled lipid accumulation score,[2],≤ -0.001
NC1=NCC2c3ccccc3Cc3ccccc3N12 (stereo not drawn) [Epinastine HCl],scaled lipid accumulation score,[3],≤ 0
same,scaled lipid accumulation score,[2],0.038
NC1=NCC2c3ccccc3Cc3ccccc3N12 (stereo not drawn) [Epinastine hydrochloride],scaled lipid accumulation score,[2],0.592
CCOC(=O)C(Cc1ccc(O)cc1)NC(C)=O (stereo not drawn) [Acetyl tyrosine ethyl ester],scaled lipid accumulation score,[2],≤ 0
CCCCC/C=C/C/C=C/CCCCCCCC(=O)O [Linoelaidic Acid],scaled lipid accumulation score,[1],0.006
CC(=O)[C@H]1CC[C@H]2[C@@H]3CC=C4C[C@@H](O)CC[C@]4(C)[C@H]3CC[C@]12C [Pregnenolone],scaled lipid accumulation score,,0.084
same,scaled lipid accumulation score,[3],≤ 0
same,scaled lipid accumulation score,library stock concentration: 6.3 mM,≤ 0
same,scaled lipid accumulation score,[2],≤ 0
C[C@]12CC[C@H](O)CC1=CC[C@@H]1[C@@H]2CC[C@]2(C)C(n3cnc4ccccc43)=CC[C@@H]12 [Galeterone],scaled lipid accumulation score,[3],0.137
C[C@]12CC[C@H](O)CC1=CCC1C2CC[C@]2(C)C(n3cnc4ccccc43)=CCC12 (stereo partly drawn) [Galeterone],scaled lipid accumulation score,[2],1.27 (active)
N[C@@H](Cc1ccc(O)c([N+](=O)[O-])c1)C(=O)O [Nitrotyrosine],scaled lipid accumulation score,[1],0.016
CC(C)NCCCn1c(Sc2cc3c(cc2I)OCO3)nc2c(N)ncnc21 [listing 1 of 2 here],scaled lipid accumulation score,[2],0.881 (active)
CC(C)NCCCn1c(Sc2cc3c(cc2I)OCO3)nc2c(N)ncnc21 [listing 2 of 2 here],scaled lipid accumulation score,[3],0.728
O=C(CCc1ccc(O)c(O)c1)N[C@@H](CC(=O)OCc1ccccc1)C(=O)OCc1ccccc1,scaled lipid accumulation score,[1],≤ 0
COCCOc1ccc2c(c1)ncn2-c1ccc2cccc(N3CCC(N)CC3)c2n1 [listing 1 of 2 here],scaled lipid accumulation score,[6],≤ 0
same,scaled lipid accumulation score,[4],0.202
same,scaled lipid accumulation score,[5],0.523
same,scaled lipid accumulation score,[3],0.785
same,scaled lipid accumulation score,[2],0.832
NC1CCN(c2cccc(Cl)n2)CC1,scaled lipid accumulation score,[2],0.62 and 0.499
COCCOc1ccc2c(c1)ncn2-c1ccc2cccc(N3CCC(N)CC3)c2n1 [listing 2 of 2 here],scaled lipid accumulation score,[2],0.937 (active)
CC1(COc2ccc3c(c2)ncn3-c2ccc3cccc(N4CCC(N)CC4)c3n2)COC1 [listing 1 of 2 here],scaled lipid accumulation score,[2],0.404
CC1(COc2ccc3c(c2)ncn3-c2ccc3cccc(N4CCC(N)CC4)c3n2)COC1 [listing 2 of 2 here],scaled lipid accumulation score,[3],0.869 (active)
